The supplement of paper PMC8728848
This excerpt belongs to a sample that is enriched for the strongest signals.

What was measured:
Assay in all cases: glycan array binding signal (z-score within array); higher = stronger binding
Details in all cases: glycan notation: IUPAC condensed, linker removed; mutation: D224N
[1] = target: Fuc(a1-2)Gal(b1-3)GlcNAc(b1-2)Man(a1-3)[Fuc(a1-2)Gal(b1-3)GlcNAc(b1-2)Man(a1-6)]Man(b1-4)GlcNAc(b1-4)GlcNAc
In short: (§1)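 The binding signal is a Z-score computed within each array. Data were drawn from 3228 arrays in the Consortium for Functional Glycomics database, restricted to those with a known protein sequence. Scores were averaged over arrays of the same protein sequence at different concentrations or buffers, and over linkers, and negative values can be taken as non-binding.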

[2] = target: Fuc(a1-2)Gal(b1-3)GlcNAc(b1-3)[Neu5Ac(a2-6)Gal(b1-4)GlcNAc(b1-6)]Gal(b1-4)Glc
In short: as §1

[3] = target: Fuc(a1-2)Gal(b1-3)GlcNAc6S
In short: as §1

[4] = target: Fuc(a1-2)Gal(b1-4)GlcNAc(b1-3)GalNAc
In short: as §1

[5] = target: Fuc(a1-2)Gal(b1-4)GlcNAc(b1-3)[Fuc(a1-2)Gal(b1-4)GlcNAc(b1-6)]GalNAc
In short: as §1

[6] = target: Fuc(a1-2)[Gal(a1-3)]Gal(b1-3)GalNAc
In short: as §1

[7] = target: Fuc(a1-2)[GalNAc(a1-3)]Gal(b1-3)GlcNAc
In short: as §1

[8] = target: Fuc(a1-2)[GalNAc(a1-3)]Gal(b1-4)GlcNAc(b1-3)Gal(b1-4)GlcNAc(b1-3)Gal(b1-4)GlcNAc
In short: as §1

[9] = target: Fuc(a1-3)[Gal(b1-4)]Glc6S
In short: as §1

[10] = target: Fuc(a1-3)[Gal(b1-4)]GlcNAc(b1-2)Man(a1-3)[Fuc(a1-3)[Gal(b1-4)]GlcNAc(b1-2)Man(a1-6)]Man(b1-4)GlcNAc(b1-4)[Fuc(a1-6)]GlcNAc
In short: as §1

[11] = target: Fuc(a1-3)[Gal(b1-4)]GlcNAc(b1-3)Gal(b1-4)[Fuc(a1-3)]GlcNAc(b1-3)Gal(b1-4)[Fuc(a1-3)]GlcNAc
In short: as §1

[12] = target: Fuc(a1-3)[Gal(b1-4)]GlcNAc(b1-6)GalNAc
In short: as §1

[13] = target: Gal(a1-2)Gal
In short: as §1

[14] = target: Gal(a1-3)GalNAc
In short: as §1

[15] = target: Gal(b1-3)GlcNAc(b1-2)Man
In short: as §1

[16] = target: Gal(b1-3)GlcNAc(b1-3)Gal(b1-4)GlcNAc(b1-6)[Gal(b1-3)GlcNAc(b1-3)]Gal(b1-4)Glc
In short: as §1

[17] = target: Gal(b1-4)GlcNAc(b1-3)Gal(b1-4)GlcNAc(b1-2)[Gal(b1-4)GlcNAc(b1-3)Gal(b1-4)GlcNAc(b1-6)]Man(a1-6)[Gal(b1-4)GlcNAc(b1-3)Gal(b1-4)GlcNAc(b1-2)Man(a1-3)]Man(b1-4)GlcNAc(b1-4)GlcNAc
In short: as §1

[18] = target: Gal(b1-4)GlcNAc(b1-3)Gal(b1-4)GlcNAc(b1-3)Gal(b1-4)GlcNAc(b1-3)Gal(b1-4)GlcNAc(b1-2)Man(a1-3)[Gal(b1-4)GlcNAc(b1-3)Gal(b1-4)GlcNAc(b1-3)Gal(b1-4)GlcNAc(b1-3)Gal(b1-4)GlcNAc(b1-2)Man(a1-6)]Man(b1-4)GlcNAc(b1-4)[Fuc(a1-6)]GlcNAc
In short: as §1

[19] = target: Gal(b1-4)GlcNAc(b1-3)Gal(b1-4)GlcNAc(b1-3)Gal(b1-4)GlcNAc(b1-3)Gal(b1-4)GlcNAc(b1-3)Gal(b1-4)GlcNAc(b1-2)Man(a1-3)[Gal(b1-4)GlcNAc(b1-3)Gal(b1-4)GlcNAc(b1-3)Gal(b1-4)GlcNAc(b1-3)Gal(b1-4)GlcNAc(b1-3)Gal(b1-4)GlcNAc(b1-2)Man(a1-6)]Man(b1-4)GlcNAc(b1-4)GlcNAc
In short: as §1

[20] = target: Gal3S(b1-4)[Fuc(a1-3)]Glc6S
In short: as §1

[21] = target: Gal3S6S(b1-4)GlcNAc
In short: as §1

[22] = target: Gal6S(b1-4)Glc6S
In short: as §1

[23] = target: Glc(a1-4)Glc(a1-4)Glc(a1-4)Glc
In short: as §1

[24] = target: GlcNAc(a1-4)Gal(b1-4)GlcNAc
In short: as §1

[25] = target: GlcNAc(a1-4)Gal(b1-4)GlcNAc(b1-3)Gal(b1-4)GlcNAc(b1-3)Gal(b1-4)GlcNAc
In short: as §1

B1: a L Fucosidase (Thermotoga maritima) (protein)
chain: MASMKPRYKPDWESLREHTVPKWFDKAKFGIFIHWGIYSVPGWATPTGELGKVPMDAWFFQNPYAEWYENSLRIKESPTWEYHVKTYGENFEYEKFADLFTAEKWDPQEWADLFKKAGAKYVIPTTKHHDGFCLWGTKYTDFNSVKRGPKRDLVGDLAKAVREAGLRFGVYYSGGLDWRFTTEPIRYPEDLSYIRPNTYEYADYAYKQVMELVDLYLPDVLWNNMGWPEKGKEDLKYLFAYYYNKHPEGSVNDRWGVPHWDFKTAEYHVNYPGDLPGYKWEFTRGIGLSFGYNRNEGPEHMLSVEQLVYTLVDVVSKGGNLLLNVGPKGDGTIPDLQKERLLGLGEWLRKYGDAIYGTSVWERCCAKTEDGTEIRFTRKCNRIFVIFLGIPTGEKIVIEDLNLSAGTVRHFLTGERLSFKNVGKNLEITVPKKLLETDSITLVLEAVEE
glycan array binding signal (z-score) [1]: 0.227 | glycan array binding signal (z-score) [2]: -0.742 | glycan array binding signal (z-score) [3]: -0.396 | glycan array binding signal (z-score) [4]: 0.144 | glycan array binding signal (z-score) [5]: 0.657 | glycan array binding signal (z-score) [6]: -0.35 | glycan array binding signal (z-score) [7]: 2.8 | glycan array binding signal (z-score) [8]: 0.201 | glycan array binding signal (z-score) [9]: 2.33 | glycan array binding signal (z-score) [10]: 1.05 | glycan array binding signal (z-score) [11]: 0.062 | glycan array binding signal (z-score) [12]: -0.2 | glycan array binding signal (z-score) [13]: -0.446 | glycan array binding signal (z-score) [14]: -0.41 | glycan array binding signal (z-score) [15]: 0.366 | glycan array binding signal (z-score) [16]: -0.509 | glycan array binding signal (z-score) [17]: 1.93 | glycan array binding signal (z-score) [18]: 0.731 | glycan array binding signal (z-score) [19]: 0.594 | glycan array binding signal (z-score) [20]: 0.443 | glycan array binding signal (z-score) [21]: 1.33 | glycan array binding signal (z-score) [22]: -0.426 | glycan array binding signal (z-score) [23]: 2.84 | glycan array binding signal (z-score) [24]: -0.293 | glycan array binding signal (z-score) [25]: 0.079
